# Source: PubChem (National Center for Advancing Translational Sciences (NCATS))
# TR SRC2 fluor cs: counter-screen for TRb-SRC2 inhibitors: fluorescence interference. hit rate 0.29% among 280,000. TRb/SRC2 Texas Red total fluorescence interference. Potency, µM (titrated, usually from 106 µM), inactives show at the highest dose fluorescence change, negative = quenching; active means well fitted curve in either direction with a large enough effect; inconclusive means small, poorly fitted or top-dose-only effect
#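 Human TRb ligand-binding domain at 0.6 uM with 20 nM Texas Red SRC2 peptide in Tris buffer containing 1 uM T3 and 5% DMSO, incubated with compound 5 h at ambient temperature. Total fluorescence (555/632 nm) calculated as parallel + 2 × perpendicular.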
# BLM helicase inh: inhibitors of human Bloom syndrome helicase BLM; AID 2528; P54132; Potency, µM (top dose mostly 56.1 µM), for inactives: top-dose activity change, negative = inhibition, most hits filed as inhibitors; hit rate 0.2% among 350,000; recombinant BLM DNA unwinding, fluorescence dequenching;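 further: plate controls were vehicle for no effect and no enzyme for full effect; nearly all actives have a fitted effect of over 35% in size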
# Target sequence (P54132 whole entry, looked up): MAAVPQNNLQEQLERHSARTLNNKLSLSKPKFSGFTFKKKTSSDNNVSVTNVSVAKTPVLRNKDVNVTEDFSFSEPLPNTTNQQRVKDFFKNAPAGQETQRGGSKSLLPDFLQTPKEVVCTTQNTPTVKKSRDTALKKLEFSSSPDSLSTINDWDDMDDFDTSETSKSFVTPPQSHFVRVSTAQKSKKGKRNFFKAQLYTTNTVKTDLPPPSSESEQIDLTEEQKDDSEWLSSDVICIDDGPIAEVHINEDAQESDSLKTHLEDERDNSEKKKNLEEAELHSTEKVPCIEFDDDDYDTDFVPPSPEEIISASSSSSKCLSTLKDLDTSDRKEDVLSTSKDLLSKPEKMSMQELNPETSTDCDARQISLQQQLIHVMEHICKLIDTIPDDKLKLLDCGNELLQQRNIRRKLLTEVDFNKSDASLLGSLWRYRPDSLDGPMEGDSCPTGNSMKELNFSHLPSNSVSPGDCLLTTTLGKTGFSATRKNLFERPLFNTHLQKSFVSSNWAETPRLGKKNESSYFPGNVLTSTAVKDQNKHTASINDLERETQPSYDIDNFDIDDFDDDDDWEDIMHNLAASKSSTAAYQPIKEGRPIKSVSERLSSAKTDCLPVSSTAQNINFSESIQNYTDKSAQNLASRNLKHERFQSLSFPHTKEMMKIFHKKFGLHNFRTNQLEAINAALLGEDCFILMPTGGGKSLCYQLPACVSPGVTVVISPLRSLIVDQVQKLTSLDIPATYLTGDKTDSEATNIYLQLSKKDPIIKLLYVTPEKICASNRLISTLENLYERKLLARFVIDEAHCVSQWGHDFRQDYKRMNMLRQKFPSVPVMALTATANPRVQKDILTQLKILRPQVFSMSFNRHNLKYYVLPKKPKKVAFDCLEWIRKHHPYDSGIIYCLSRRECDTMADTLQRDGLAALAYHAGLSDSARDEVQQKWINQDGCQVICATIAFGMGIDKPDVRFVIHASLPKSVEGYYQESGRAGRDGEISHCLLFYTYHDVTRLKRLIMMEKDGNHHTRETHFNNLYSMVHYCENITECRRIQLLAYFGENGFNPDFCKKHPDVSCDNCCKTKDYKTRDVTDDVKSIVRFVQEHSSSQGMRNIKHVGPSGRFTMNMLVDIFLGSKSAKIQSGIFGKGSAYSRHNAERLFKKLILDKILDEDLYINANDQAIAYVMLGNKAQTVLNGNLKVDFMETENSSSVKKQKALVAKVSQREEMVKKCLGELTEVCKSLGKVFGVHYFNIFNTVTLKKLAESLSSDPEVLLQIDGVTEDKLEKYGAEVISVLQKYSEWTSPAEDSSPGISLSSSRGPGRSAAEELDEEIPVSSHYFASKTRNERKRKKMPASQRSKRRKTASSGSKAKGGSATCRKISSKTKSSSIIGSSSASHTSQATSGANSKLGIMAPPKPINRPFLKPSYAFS
# RECQ1 inh-1: inhibitors of human RECQ1 DNA helicase. P46063. RECQ1 DNA unwinding, red fluorescence kinetic read. Potency, µM (highest dose often 57.3 µM), inactives show at the top dose activity, negative = inhibition, hits mostly inhibitors. hit rate 0.54% among 240,000. AID 2549;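 further: plate controls were vehicle for no effect and no enzyme for full effect; nearly all actives have a fitted effect of over 30% in size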
#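 50 nM RECQ1T1 preincubated 15 min with compound in Tris pH 8.0 buffer with MgCl2, DTT, Tween-20 and 2.5 ug/ml poly(dI-dC); started with 200 nM TAMRA/BHQ-2 forked duplex and 2 mM ATP. Unwinding read as fluorescence (525/598 nm), two reads 2 h apart.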
# TRb-SRC2 inh: disrupts binding of human TR beta to SRC2; P10828; TRbeta-SRC2 peptide binding, fluorescence polarization; receptor liganded with 1 µM T3; Potency, µM (series often up to 106 µM), for the others: at the highest dose activity change, negative = inhibition, most hits filed as inhibitors; hit rate 0.065% among 280,000; AID 1469;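 further: plate controls were bound peptide for no effect and peptide without receptor for full effect; nearly all actives have a fitted effect of over 50% in size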
#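 Polarization signal, normalized between peptide-alone and full complex controls, measured compound effects on T3-liganded human TRb LBD (0.6 uM) binding 20 nM Texas Red SRC2 peptide after 5 hr.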
# RECQ1 conf: confirmation of human RECQ1 helicase inhibitors. shares compounds with RECQ1 inh-1. RECQ1 helicase DNA unwinding, fluorescence. Potency, µM (highest dose often 229 µM), for the others: at the top dose activity change, negative = inhibition, most hits filed as inhibitors. hit rate 28% among 610. AID 2708; further: nearly all actives have a fitted effect of over 45% in size
# ADP FP counter: displaces ADP in a fluorescence polarization counter-screen for RECQ1 hits; shares compounds with RECQ1 inh-1; ADP fluorescence polarization displacement counterscreen; Potency, µM (highest dose often 228 µM), for the others: top-dose activity change, negative = inhibition, usual class: inhibitors; hit rate 27% among 530; AID 2711; further: nearly all actives have a fitted effect of over 45% in size
# RECQ1 inh-2: confirmation of human RECQ1 helicase inhibitors. hit rate 15% among 1,100. Potency, µM (top dose mostly 119 µM), for the others: top-dose activity, negative = inhibition, most hits filed as inhibitors. shares compounds with RECQ1 inh-1. AID 504841. recombinant RECQ1 DNA unwinding, red fluorescence; further: nearly all actives have a fitted effect of over 50% in size
# Active calls of the source: *; i = inactive; ? = inconclusive; nt = not tested or not shown; [ ] = remark or other dose. An excerpt weighted towards active compounds, which were near 0.64% of everything screened. Unless noted, the call rests on the fitted dose curve; in most records, active means well fitted curve in the direction sought with a large enough effect; inconclusive means small, poorly fitted or top-dose-only effect, or another doubt; inactive means no such curve, though single readings can be large; an effect the other way counts as inactive or inconclusive. Unless noted, on the % scale 0 is the no-effect control and ±100 the full control effect; potency means the concentration at half of the fitted maximal effect.
SMILES,TR SRC2 fluor cs,BLM helicase inh,RECQ1 inh-1,TRb-SRC2 inh,RECQ1 inh-2,others
CCOC(=O)c1ccc(NC(=O)C2CCCN(c3ncnc4onc(C)c34)C2)cc1 (centres undefined),-1%,3%,nt,7%,nt,
Cc1c(Cl)c(C(F)F)nn1CC(=O)NC1C(=O)N2C(C(=O)O)=C(CSc3nnnn3C)CSC12 (centres undefined),0%,-1%,-3%,1%,nt,RECQ1 conf=-4%;ADP FP counter=?
CC1CCc2nc3ccc(S(=O)(=O)N4CCC(C(=O)N5CCCCC5)CC4)cc3c(C(=O)O)c2C1 (centres undefined),1%,2%,-4%,0%,nt,
CCCN(C(=O)c1cc2c(s1)-c1ccccc1SC2)c1ccccc1F,-1%,-9%,nt,2%,nt,
O=C(CSc1ncnc2sc3c(c12)CCCC3)c1ccccc1,0%,-1%,-1%,13%,nt,
CN(/N=C/c1ccc(-c2ccc([N+](=O)[O-])cc2)o1)c1ccccc1,nt,-6%,nt,nt,nt,
O=C(O)CN=C1CC(c2ccccc2)CC(=O)/C1=C(/O)CCCN1C(=O)c2ccccc2C1=O (centres undefined),-1%,1%,i,-4%,nt,RECQ1 conf=?;ADP FP counter=6%
CCN(CC)S(=O)(=O)c1ccc(C(=O)NCc2n[nH]c(=S)n2-c2ccccc2OC)cc1,0%,0%,-11%,4%,nt,
O=C(CSc1ccc(Cl)cc1)N1CCN(c2c(Cl)cccc2[N+](=O)[O-])CC1,-2%,-11%,8.9µM*,1%,-27%,RECQ1 conf=-6%[114 µM];ADP FP counter=-4%[91.9 µM]
Cc1ccc(N2C(=O)C3C(C2=O)C(C(=O)c2ccc(Cl)cc2)N2CCCC32)cc1 (centres undefined),5%,-3%,25µM*,-2%,-28%,
COC(=O)c1ccc2c(=O)n(CCCCCC(=O)NCc3ccc(OC)cc3)c(=O)[nH]c2c1,-5%,-5%,nt,3%,nt,
COc1ccccc1C(=O)Nc1ccc(-c2cc(C(F)(F)F)nn2-c2ccccc2)cc1,?,-12%,nt,-10%,nt,
O=C(CC(C(=O)O)P(=O)(c1ccccc1)c1ccccc1)c1ccc(Br)cc1 (centres undefined),0%,-2%,-8%,-3%,nt,RECQ1 conf=1%;ADP FP counter=-6%
CCOC(=O)CN1C(=O)S/C(=C/C=C/c2ccc(N(C)C)cc2)C1=O,?,?,25µM*,?,32µM*,
CNc1nc(=O)n(C2CCCCC2)c(=O)n1C,-1%[201 µM],nt,nt,2%[201 µM],nt,
O=C1NC(=S)SC1=C1CCCC1,0%,?,7.9µM*,-13%,nt,RECQ1 conf=?;ADP FP counter=45µM*
CN(c1ccccc1C(=O)O)S(=O)(=O)c1ccc2[nH]c(=O)oc2c1,4%,2%,nt,6%,nt,
COc1cccc(/C=N/Nc2nc3ccccc3n3cnnc23)c1O,-1%,-11%,5µM*,-2%,nt,RECQ1 conf=-5%[114 µM]
CCOC(=O)c1ccc(NC(=S)N2CCSC2c2ccc(Cl)cc2)cc1 (centres undefined),-1%,-6%,?,16%,-10%,
CCN(c1ccccc1)S(=O)(=O)c1cc(C(=O)O)ccc1C,-3%,-1%,28µM*,-3%,?,
Cc1cccc(-n2c3nc(=O)[nH]c(=O)c-3cc3cc([N+](=O)[O-])ccc32)c1,-5%,2%,-16%,-3%,nt,
Cc1ccc(-n2nc(C)c3c2OC(N)=C(C#N)C3c2ccoc2)cc1 (centres undefined),-11%,-6%,?,?,-7%,
CCc1cccc(C)c1NC(=O)c1cnn(-c2ccc(F)cc2)c1-n1cccc1,0%,-2%,nt,-1%,nt,
CC1=Nc2ccccc2/C1=C/c1sc(=N)n(-c2nccs2)c1O,-8%,-10%,18µM*,1%,nt,RECQ1 conf=11%[114 µM];ADP FP counter=34%[91.9 µM]
Cc1cc(C)cc(OCC(=O)Nc2ccc(Cl)c(-c3nc4ncccc4o3)c2)c1,0%[11.2 µM],-5%,nt,8%[11.2 µM],nt,
COc1ccc(-c2nc3ccccc3nc2-c2ccc(OC)cc2)cc1,nt,-9%,nt,nt,nt,
